In PubChem BioAssay (NCI):
Several values for one entry are separate records, joined by “and”; a condition that tells them apart may be missing. Identical values can stand only once. About 83,000 compounds went through this panel and 20% of them were active in at least one assay; those are over-represented in the sample as a whole.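 The endpoint reported here, percent growth, reads 100 for growth as untreated, 0 for no net growth and -100 for all cells dead.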 Activity calls are given as the source filed them. Rule for the calls: active = growth percent below 10; inactive = the rest.

Assays:
Assay in all cases: NCI-60 one-dose screen, 48 h (100 = growth as untreated, 0 = no growth, -100 = all killed)
Settings in all cases: 10 µM unless noted
NCI-H23 lung = tested on: NCI-H23 lung
NCI-H226 lung = tested on: NCI-H226 lung
NCI-H322M lung = tested on: NCI-H322M lung
HOP-62 NSCLC = tested on: HOP-62 NSCLC
NCI-H460 lung = tested on: NCI-H460 lung
NCI-H522 lung = tested on: NCI-H522 lung
A549/ATCC NSCLC = tested on: A549/ATCC NSCLC
786-0 renal = tested on: 786-0 renal
COLO 205 colon = tested on: COLO 205 colon
DU-145 prostate = tested on: DU-145 prostate
K-562 leukemia = tested on: K-562 leukemia
MALME-3M melanoma = tested on: MALME-3M melanoma
MDA-MB-231 breast = tested on: MDA-MB-231 breast
RXF 393 renal = tested on: RXF 393 renal
SF-268 CNS = tested on: SF-268 CNS
SF-295 CNS = tested on: SF-295 CNS
SF-539 CNS = tested on: SF-539 CNS
UACC-257 melanoma = tested on: UACC-257 melanoma
M14 melanoma = tested on: M14 melanoma
HOP-92 NSCLC = tested on: HOP-92 NSCLC

Measured: growth

O=c1c2ccccc2nc(-c2ccccc2Cl)n1-c1nnc(C(F)(F)F)s1
active: NCI-H23 lung -0.336% | NCI-H522 lung -23.4% | MALME-3M melanoma -11.5%
inactive: NCI-H226 lung 42.9% | NCI-H322M lung 17.6% | HOP-62 NSCLC 58.7% | NCI-H460 lung 24.7% | A549/ATCC NSCLC 37.3% | 786-0 renal 22.4% | COLO 205 colon 43.6% | DU-145 prostate 56.8% | K-562 leukemia 11.4% | MDA-MB-231 breast 52.3% | RXF 393 renal 38.9% | SF-268 CNS 38.8% | SF-295 CNS 12% | SF-539 CNS 19.7% | UACC-257 melanoma 30% | M14 melanoma 35.1%

COc1c(O)cc2c(c1OC)-c1ccc(SC)c(=O)cc1C(NC(C)=O)CC2 (stereo not given)
inactive: NCI-H23 lung 21.4% | NCI-H226 lung 23.1% | NCI-H322M lung 41.1% | HOP-62 NSCLC 22.2% | A549/ATCC NSCLC 46.4% | 786-0 renal 19.1% | MALME-3M melanoma 39.9% | RXF 393 renal 20.3% | SF-268 CNS 29.7% | UACC-257 melanoma 20.1% | M14 melanoma 15.7%
active: NCI-H460 lung 3% | NCI-H522 lung -46.8% | COLO 205 colon -44.6% | DU-145 prostate -28.7% | K-562 leukemia -24.9% | MDA-MB-231 breast 2.58% | SF-295 CNS 9.18% | SF-539 CNS -15%

CN1C2CCC1[C@@H](COC(=O)c1ccccc1)[C@@H](O)C2 (stereo not given in full)
inactive: NCI-H23 lung 108% | NCI-H226 lung 99.6% | NCI-H322M lung 119% | HOP-62 NSCLC 99.7% | NCI-H460 lung 113% | HOP-92 NSCLC 69.9% | NCI-H522 lung 64.9% | A549/ATCC NSCLC 99.2% | 786-0 renal 108% | COLO 205 colon 129% | DU-145 prostate 112% | K-562 leukemia 81.3% | MALME-3M melanoma 129% | MDA-MB-231 breast 103% | SF-268 CNS 108% | SF-295 CNS 112% | SF-539 CNS 103% | UACC-257 melanoma 97.1% | M14 melanoma 100%

c1ccc2c(c1)O[As](O[As]1Oc3ccccc3O1)O2
active: HOP-92 NSCLC -12.2% | K-562 leukemia 5.83% | MALME-3M melanoma -7.18% | SF-539 CNS -32.9%
inactive: NCI-H23 lung 43.8% | NCI-H226 lung 65.2% | NCI-H322M lung 58.5% | HOP-62 NSCLC 50.6% | NCI-H460 lung 54.8% | 786-0 renal 25.3% | COLO 205 colon 50.3% | DU-145 prostate 60.6% | MDA-MB-231 breast 62% | RXF 393 renal 42.4% | SF-268 CNS 19.2% | SF-295 CNS 99.3%

CCCCCCCCCCCCCCCC[N+](C)(C)Cc1ccccc1
15.7% (inactive) and -100% (active): NCI-H460 lung
inactive: NCI-H322M lung 63.3% and 33.8%
26.7% (inactive) and -40.3% (active): DU-145 prostate
11% (inactive) and -94.1% (active): 786-0 renal
15% (inactive) and -22.5% (active): K-562 leukemia
21.5% (inactive) and -6.4% (active): NCI-H226 lung
active: NCI-H23 lung 9.06% and -49.4% | HOP-92 NSCLC -39.2% and -55.5% | NCI-H522 lung 4.46% and -58.2% | COLO 205 colon -30.4% and -100% | MALME-3M melanoma -25% and -55.5% | MDA-MB-231 breast -41.4% and -70.1% | RXF 393 renal 0.124% | SF-268 CNS 0.106% and -74.5% | SF-539 CNS -61.2% and -99.3%
20.6% (inactive) and -28.5% (active): SF-295 CNS
17.9% (inactive) and -86.3% (active): HOP-62 NSCLC

O=S1(=O)OCCO1
inactive: NCI-H23 lung 96.5% | NCI-H226 lung 103% | NCI-H322M lung 95.4% | HOP-62 NSCLC 103% | NCI-H460 lung 103% | HOP-92 NSCLC 102% | NCI-H522 lung 96.3% | A549/ATCC NSCLC 102% | 786-0 renal 101% | COLO 205 colon 106% | DU-145 prostate 104% | K-562 leukemia 99.1% | MALME-3M melanoma 88.8% | RXF 393 renal 103% | SF-268 CNS 98.2% | SF-295 CNS 98.3% | SF-539 CNS 95.1% | UACC-257 melanoma 96.7% | M14 melanoma 103%

CCCC(C)SP(=S)(SC(C)CCC)SC(C)CCC (stereo not given)
inactive: NCI-H23 lung 95.5% | NCI-H226 lung 88.8% | NCI-H322M lung 101% | HOP-62 NSCLC 101% | NCI-H460 lung 98.9% | HOP-92 NSCLC 94.7% | NCI-H522 lung 90.9% | 786-0 renal 98.9% | COLO 205 colon 98.6% | DU-145 prostate 108% | K-562 leukemia 112% | MALME-3M melanoma 87.6% | MDA-MB-231 breast 113% | RXF 393 renal 95.5% | SF-268 CNS 104% | SF-295 CNS 101% | SF-539 CNS 103%

O=C1NC(=O)C(=C/C=C/c2ccccc2)C(=O)N1
active: NCI-H23 lung -49% | NCI-H522 lung 6.24% | 786-0 renal -25.4% | COLO 205 colon -47.1% | K-562 leukemia 8.24% | MALME-3M melanoma -4.86% | MDA-MB-231 breast 3.87% | RXF 393 renal -91.5% | M14 melanoma -20.5%
inactive: NCI-H226 lung 62.7% | NCI-H322M lung 97% | HOP-62 NSCLC 48.2% | NCI-H460 lung 33.1% | HOP-92 NSCLC 92.8% | A549/ATCC NSCLC 80.2% | SF-268 CNS 30% | SF-295 CNS 97.8% | SF-539 CNS 27.4% | UACC-257 melanoma 38.7%
